# Screening results from PubChem BioAssay.
# EP2 mod = modulates human prostaglandin E2 receptor EP2 signaling; 260,000 tested, 0.83% active; induction, % at 25 µM; EP2-expressing cells, cAMP HTRF FRET, PGE2 co-stimulation;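 active = compounds whose cAMP rise, as percent of the full-agonist control response, exceeds 60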;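 also: rat C6 glioma line stably carrying human EP2 under a CMV promoter; the protocol text gives 20 µM as final concentration; 100% = response of wells given 1 µM PGE2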
# Pf gamet viab = inhibitors of late stage P. falciparum gametocyte viability | 150,000 tested, 0.065% active | P. falciparum stage V gametocytes, ATP luminescence, 24 h | inhibition, % at 10.9 µM;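 active = inhibition above the mean plus 3 SD of compounds within the control limits, set per campaign, cut at about 38% in these data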;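 also: 0% = DMSO wells and 100% = medium only without gametocytes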
# S1P3 antag = blocks the human S1P3 receptor | 170,000 tested, 0.27% active | Q99500 | CHO S1P3 NFAT-BLA reporter, FRET fluorescence, antagonist mode | AID 485 | inhibition, % at 4.98 µM;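 active = inhibition above the plate cutoff, the mean inhibition of test wells on that plate plus 3 SD, cut at about 28% in these data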;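 also: cells challenged with S1P at its EC80 of 0.8 µM; blue over green emission ratio from cleaved BLA substrate after 4 h stimulation; 0% = S1P-stimulated wells and 100% = unstimulated DMSO-only wells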
# PGE2 EP2 inh = EP2 receptor (human) inhibition | 260,000 tested, 0.52% active | inhibition, % at 25 µM | C6 glioma cells expressing human EP2, cAMP TR-FRET; cells stimulated with saturating PGE2;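 active = percent inhibition above 40 after rounding to a whole number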;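 also: rat C6 glioma host cells with rolipram phosphodiesterase inhibitor present; the protocol text gives 20 µM as final concentration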
# S1P4 agonist = activates the human S1P4 receptor; O95977; S1P4-expressing cell line, agonist reporter assay; activation, % at 4.98 µM; 220,000 tested, 0.35% active; in the data active = activation above about 11%;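 also: 0% = DMSO vehicle and 100% = reference agonist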
# Target sequence (O95977 whole entry, looked up): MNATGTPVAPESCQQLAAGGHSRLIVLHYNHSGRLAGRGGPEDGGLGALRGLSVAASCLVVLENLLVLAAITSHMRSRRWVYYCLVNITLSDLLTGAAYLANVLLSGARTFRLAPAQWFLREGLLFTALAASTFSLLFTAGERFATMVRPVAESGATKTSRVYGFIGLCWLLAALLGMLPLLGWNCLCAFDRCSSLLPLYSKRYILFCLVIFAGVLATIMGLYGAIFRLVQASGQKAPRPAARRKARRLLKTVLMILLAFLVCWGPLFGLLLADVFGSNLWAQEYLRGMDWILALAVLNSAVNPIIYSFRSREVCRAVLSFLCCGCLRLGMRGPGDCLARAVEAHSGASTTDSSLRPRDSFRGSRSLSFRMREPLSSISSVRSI
# S1P4 antag = antagonists of human S1P4 receptor; O95977; 220,000 tested, 0.26% active; inhibition, % at 4.98 µM; S1P4-expressing cells, antagonist mode, reporter read-out; AID 1510; in the data active = inhibition above about 29%;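 also: 0% = wells stimulated with agonist and 100% = vehicle wells without agonist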
# S1P4 antag conf = confirmation of human S1P4 receptor antagonists | shares compounds with S1P4 antag | S1P4-expressing cell line, antagonist mode, reporter read-out | inhibition, % at 4.98 µM | 520 tested, 71% active; in the data active = inhibition above about 30%
# S1P1 antagonist = human S1P1 antagonism as S1P4 antagonist counter-screen; shares compounds with S1P4 antag; cell-based S1P1 antagonist counterscreen, inhibition; inhibition, % at 4.98 µM; 520 tested, 37% active; AID 1564; in the data active = inhibition above about 40%;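 also: receptor stimulated with S1P near its EC80; 0% = agonist stimulated wells and 100% = vehicle only wells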
# * hit, by the source's call; / = no result shown. Hits are enriched below; roughly 1.9% of the tested compounds scored in any of these assays.
SMILES,EP2 mod,Pf gamet viab,S1P3 antag,PGE2 EP2 inh,S1P4 agonist,S1P4 antag,S1P4 antag conf,S1P1 antagonist
Cc1cc(N(C)C)c(C#N)c(NCc2ccccc2)n1,24.1,-5.4,5.8,12.4,0.2,34.6*,24.1,24.4
CCCN(CCC)CC(O)Cn1cc(/C=C/C(=O)c2cccs2)c2ccccc21 (stereo not drawn),-27.3,-39.6,8.3,6.5,2.0,34.3*,58.6*,74.5*
COC(=O)CSc1ncnc2c1sc1nc(N3CCOCC3)c3c(c12)CCCC3,40.7,/,/,7.3,0.5,-10.1,/,/
CN(C)CC(CCCCC(CN(C)C)C(=O)c1ccccc1)C(=O)c1ccccc1 (stereo not drawn),-34.1,7.4,8.8,8.8,-1.2,-3.3,/,/
COc1ccccc1-n1nnnc1SCC(=O)Nc1ccccc1Cl,-32.2,/,/,5.7,/,/,/,/
CC1CN(C)CCC1CCc1ccc(NC(=O)c2ccc(=O)[nH]n2)cc1 (stereo not drawn),-42.4,/,/,/,/,/,/,/
O=C1CCCCc2sc(Br)c([N+](=O)[O-])c2N1,-31.7,3.4,0.8,10.0,-3.2,79.8*,102.2*,65.7*
Cc1cccc(CS(=O)(=O)c2nnc([C@H](Cc3ccccc3)NC(=O)OC(C)(C)C)o2)c1,14.3,/,/,11.6,-1.8,88.3*,93.0*,24.0
CC1=CC(=O)C(C(C)C)=C/C1=N/OS(=O)(=O)c1ccccc1,-19.5,9.7,6.0,12.6,0.5,38.2*,78.5*,-19.1
Cc1cc(-c2nc(-c3ccc(C(C)(C)C)cc3)no2)no1,-5.3,-7.6,3.0,5.7,1.6,9.6,/,/
Cc1ccc(NN2C(=O)C=C(c3ccc(Cl)cc3)C2=O)cc1,-32.6,-8.7,/,40.2*,-2.6,31.2*,91.8*,21.3
COCCN1C(=O)C(=O)/C(=C(\O)c2ccc(OC)cc2C)C1c1ccc(OC)c(OC)c1 (stereo not drawn),-3.6,/,/,5.7,/,/,/,/
COc1ccc(CCNC(=O)c2ccccc2NC(=O)c2ccco2)cc1OC,-4.7,/,10.4,12.8,0.4,29.9*,7.9,1.0
O=C(O)COCC(=O)NCc1nc(-c2ccc(C(F)(F)F)cc2)no1,0.6,8.6,3.2,2.8,-1.8,-6.8,/,/
COc1ccc(/C=c2/sc3n(c2=O)C(c2ccccc2OC)C2=C(N=3)c3ccccc3CC2)cc1O (stereo not drawn),3.9,-19.1,/,7.8,-3.8,33.3*,77.7*,69.5*
CC(=O)c1nnn(-c2c(F)cccc2F)c1C,15.7,17.5,-12.2,10.1,0.7,1.4,/,/
O=c1[nH][nH]c2cc(=O)n(-c3cccc(C(F)(F)F)c3)nc12,23.4,5.4,0.6,9.2,-0.9,3.5,/,/
CCOC(=O)CC1Sc2ccccc2NC1=O (stereo not drawn),-3.7,/,/,-1.9,1.5,-1.7,/,/
CCOC(=O)COc1ccc(/C=C/[N+](=O)[O-])c(OCC(=O)OCC)c1,-16.2,/,/,32.8,-3.5,29.6*,116.0*,82.6*
O=C(CCn1cnc2ccccc21)N/N=C/C=C/c1ccccc1,-18.0,12.5,2.3,6.2,0.3,29.7*,-7.3,0.3
N#CCCN1CCN(Cc2cc(-c3ccccc3)ccc2O)CC1,-2.1,/,-21.0,6.2,-1.1,39.2*,13.7,19.9
CN(C)/C=C/C(=O)c1cnc(-c2ccccc2)s1,-21.4,9.0,2.2,5.6,0.5,38.1*,-5.3,1.1
CC1=CC(=O)C=C(C)C1=NOS(=O)(=O)c1ccccc1,-24.5,/,/,56.1*,1.4,32.7*,98.2*,19.2
O=C1CCCN1CCC(=O)N1CCC(c2ccnc3nc(C(F)(F)F)nn23)CC1,-11.9,/,/,/,/,/,/,/
NC(=O)CSc1nc(-c2ccccc2)nc2c1CCCC2,-7.0,13.7,0.6,14.4,1.4,-8.1,/,/
SMILES,EP2 mod,Pf gamet viab,S1P3 antag,PGE2 EP2 inh,S1P4 agonist,S1P4 antag,S1P4 antag conf,S1P1 antagonist
O=S1(=O)Nc2c(ccc3cccnc23)-c2ccccc21,-11.0,/,14.0,8.9,0.0,49.6*,95.0*,88.8*
Cc1ccc(NC(=O)C(c2ccccc2)N(C)C)cc1Cl (stereo not drawn),-28.9,/,-9.9,5.7,0.4,34.0*,30.9*,29.1
Cc1cc(/C=C/c2ccc3cc(N(C)C)ccc3[n+]2C)c(C)n1-c1ccccc1,-10.4,/,/,25.4,/,/,/,/
CNC(=O)c1nnsc1S(=O)(=O)c1ccc(Cl)cc1,-74.6,-1.8,-4.0,15.9,-2.6,60.6*,102.8*,75.7*
COc1ccc(-c2ccnc3nc(Sc4ncc(C(F)(F)F)cc4Cl)nn23)cc1,2.1,/,/,6.5,-1.1,60.6*,1.0,21.2
COc1ncccc1C1(O)CC2CCC(C1)N2C(=O)c1ccc(OC2CSC2)cc1 (stereo not drawn),-75.2,/,/,15.2,/,/,/,/
OC(c1cc(-c2ccc(Cl)cc2)nc2ccccc12)C1CCCCN1 (stereo not drawn),-45.9,/,5.3,23.9,-2.2,53.1*,95.0*,83.5*
COc1ccccc1NC(=O)C1=C(C)Nc2ncnn2C1c1ccc(OC(C)C)c(OC)c1 (stereo not drawn),-18.3,/,/,8.4,/,/,/,/
O=C(Nc1ccc(F)cc1)c1nn(-c2ccccc2)c(=O)cc1Cl,-50.1,16.7,-7.9,9.0,-3.0,45.5*,74.7*,71.0*
Cc1cc(NC(=O)c2ccccc2Cl)c(C(C)C)cc1O,-1.6,-16.0,/,6.5,-0.2,-9.1,/,/
Cc1ccc(-c2nc(NC(=O)c3nn(C)cc3[N+](=O)[O-])sc2C)cc1C,-28.6,/,/,/,1.0,87.5*,114.9*,-29.3
COc1ccccc1/C=C/C=N/NC(=O)CCn1cnc2ccccc21,-46.6,-10.8,4.1,11.4,0.9,-4.5,/,/
CC(C)(C)CC(C)(C)c1ccc(O)c(CN2CCN(CCC#N)CC2)c1,33.5,-4.1,/,6.3,0.7,-5.2,/,/
CCc1c(C)nc(SCC(=O)Nc2ccc3c(c2)OCO3)[nH]c1=O,-10.8,/,/,10.9,/,/,/,/
CCc1cc2cc(C)cc(C)c2nc1SCC(=O)NCc1cccs1,35.5,/,/,11.7,/,/,/,/
CCN(CC)C(=O)CSc1nnc2c(C)cc3ccccc3n12,-24.1,/,/,6.1,/,/,/,/
CC(=O)N1CCN(c2ccc([N+](=O)[O-])c(-n3nc(C)cc3C)c2)CC1,15.2,2.5,7.0,12.9,-0.4,-6.3,/,/
CC[C@H](Cn1nc(-c2ccc(F)c(F)c2)ccc1=O)NC(=O)Cc1ccccc1F,-11.9,/,/,/,/,/,/,/
